Assay results from PubChem BioAssay AID1259421 (Broad Institute, 2018).
Several values for one entry are separate records, joined by “and”; a condition that tells them apart may be missing. Equal entries are not always repeated. The whole screen tested about 6,400 compounds, of which about 610 (9.5%) were called active. The sample holds actives, similar compounds and a random draw of the others, so the mix is not that of the screen. No stated cut-off is given here; in the data, active means activity change below about -70%; inconclusive means no clear call, values can overlap the other calls; inactive means above that. A structure can be active in one record and inactive in another.

experiment: Toxoplasma gondii ME49Luc growth in HeLa cells, luciferase, no IFN-y, primary screen (AID 1259421); settings: T. gondii ME49Luc in HeLa, 72 h, stronger effect = lower value, concentration not given here

Row | SMILES | activity change, negative = inhibition
1 | O=C(O)c1ccc2[nH]cc(CCCCN3CC=C(c4ccccc4)CC3)c2c1 | 8.65% (inactive) and 4.54% (inactive)
2 | C=C(C)C1Cc2c(ccc3c(=O)c4c(oc23)COc2cc(OC)c(OC)cc2-4)O1 (configuration not stated) | -1.04% (inactive)
3 | COc1ccc(C[C@H]2NC[C@H](O)[C@H]2OC(C)=O)cc1 | -80.3% (active) and -86.5% (active)
4 | Fc1cc(F)c2c(c1)[C@H]1C=CC[C@H]1C(c1cccnc1)N2 (some centres not stated) | -75.5% (active)
5 | C=C1CCC2(O)C3Cc4ccc(O)c5c4C2(CCN3CC2CC2)C1O5 (configuration not stated) | 12.3% (inactive)
6 | CCCCCCCCCCCCC/C=C/[C@@H](O)[C@@H](N)COP(=O)(O)OCC[N+](C)(C)C | -1.29% (inactive)
7 | CC(C)(C)CC(C)(C)c1ccc(O)cc1 | 5.73% (inactive)
8 | O=c1[nH]c2ccc(Cl)cc2c(N[C@@H]2CN3CCC2CC3)c1-c1nc2ccccc2[nH]1 | -83.1% (active)
9 | CC(C)=CCCN1CCC(NC(=O)[C@](O)(c2ccccc2)C2CCCC2)CC1 | 1.64% (inactive)
10 | NC1=NC(=O)N2CC12 (configuration not stated) | 6.84% (inactive)
11 | CC(C)[C@@H](CN1CC[C@@](C)(c2cccc(O)c2)[C@@H](C)C1)NC(=O)[C@H]1Cc2ccc(O)cc2CN1 | 7.74% (inactive)
12 | C=CCN1CCC23c4c5ccc(O)c4OC2C(=O)CCC3(O)C1C5 (configuration not stated) | -2.6% (inactive)
13 | CN1C(=O)N(C)C2C1N(C)C(=O)N2C (configuration not stated) | 5.58% (inactive)
14 | Cc1c(N2C(=O)[C@@H]3[C@H](O)CCN3C2=O)ccc(C#N)c1Cl | 8.89% (inactive)
15 | c1cncc(C2CCCN2)c1 (configuration not stated) | 2.36% (inactive)
16 | C[C@H]1CCC/C=C/[C@@H]2C[C@H](O)C[C@H]2[C@H](O)/C=C/C(=O)O1 | -94.5% (active)
17 | CN1C(=O)CC(=O)N(c2ccccc2)c2cc(Cl)ccc21 | 7.34% (inactive)
18 | Cc1nnc2n1-c1ccc(Cl)cc1C(c1ccccc1Cl)=NC2 | 18.7% (inactive)
19 | C[CH2][Hg][S]c1ccccc1C(=O)O | -88.9% (active) and -92.1% (active)
20 | CN1C2CCC1CC(OC(c1ccccc1)c1ccccc1N)C2 (configuration not stated) | 16.3% (inactive)
21 | CC(=O)OC1CC[C@@]2(C)C(CCC3C2CC[C@]2(C)C(C4=CC(=O)OC4)C(OC(C)=O)CC32O)C1 (some centres not stated) | -91.6% (active)
22 | O=C1CC2OCC=C3CN4CC[C@]56c7ccccc7N1C5[C@H]2[C@H]3CC46 (some centres not stated) | 15.9% (inactive) and 2.19% (inactive)
23 | CC(=O)Oc1ccc(Cl)c2cccnc12 | -3.09% (inactive)
24 | C[C@@H]1O[C@@H](O[C@@H]2C=C3CCC4C(CC[C@]5(C)[C@@H](c6ccc(=O)oc6)CC[C@]45O)[C@@]3(C)CC2)C(O)C(O)[C@H]1O (some centres not stated) | -85.7% (active)

Row | SMILES | activity change, negative = inhibition
25 | O=C1CN=C(c2cccc(Br)c2)c2oc3ccccc3c2N1 | 22.5% (inactive)
26 | C[C@]12CC[C@H]3[C@@H](CC[C@@]45O[C@@H]4C(=O)C(C#N)C[C@]35C)[C@@H]1CC[C@@H]2O (some centres not stated) | 6.81% (inactive)
27 | CN1C[C@@H](NS(=O)(=O)N(C)C)C[C@@H]2c3cccc4c3c(cn4C)C[C@H]21 | 14.9% (inactive)
28 | CC(C)c1ccc2c(c1O)CC[C@H]1C3=C(CC[C@]21C)C(=O)OC3 | 0.532% (inactive)
29 | CCC1/C=C/C=C/C[C@H](C)[C@@H](O)[C@](C)(O)C(=O)[C@@H](C)[C@H](O)[C@@H](C)C(=O)[C@H](C)[C@@H](O)[C@H](C)/C=C/C(=O)OC2[C@@H](C)C(CC1)OC1(CC[C@@H](C)C(C[C@H](C)O)O1)[C@@H]2C (some centres not stated) | -89.1% (active)
30 | O=C(O)c1ccccn1.O=C(O)c1ccccn1.O=C(O)c1ccccn1.[Cr] | 10.5% (inactive)
31 | CN1C2C[C@H](OC(=O)[C@H](CO)c3ccccc3)C[C@@H]1[C@@H](O)C2 | 6.31% (inactive)
32 | COC(=O)[C@@H]1C[C@H](OC(C)=O)C(=O)[C@H]2[C@@]1(C)CC[C@H]1C(=O)O[C@H](c3ccoc3)C[C@]21C | 11.7% (inactive) and 9.72% (inactive)
33 | Cc1cccc(C(C)c2cnc[nH]2)c1C (configuration not stated) | 15.9% (inactive) and 24.6% (inactive)
34 | O=C1Nc2ccc(Cl)cc2C(c2ccccc2)=NC1O (configuration not stated) | 20.6% (inactive)
35 | O=C1CCC2(O)C3Cc4ccc(O)c5c4C2(CCN3CC2CC2)C1O5 (configuration not stated) | 10.3% (inactive)
36 | CCCC(C)(COC(N)=O)COC(N)=O | 8.01% (inactive)
37 | CCCC[N+]1(C)[C@@H]2CC(OC(=O)[C@@H](CO)c3ccccc3)C[C@H]1[C@@H]1O[C@@H]12 (some centres not stated) | 2.27% (inactive)
38 | CC1(C)C2C[C@@H](O)[C@]3(C)C(CC[C@@]4(C)[C@H](c5ccoc5)OC(=O)[C@H]5O[C@]543)[C@@]2(C)[C@@H](O)C[C@H]1O (some centres not stated) | 4.33% (inactive)
39 | CN(C)c1ccc(/C=C2\CCCN=C2c2cccnc2)cc1 | -1.7% (inactive) and -12.2% (inactive)
40 | CCN(CC)CCOC(=O)C(C)(c1ccccc1)c1ccccc1 | 15.3% (inactive)
41 | CC1OC(OC2CC(O)C3(CO)C4C(O)CC5(C)C(C6=CC(=O)OC6)CCC5(O)C4CCC3(O)C2)C(O)C(O)C1O (configuration not stated) | -83.7% (active)
42 | C[C@]12CC[C@H]3[C@@H](CCC4=CC(=O)CC[C@@H]43)[C@@H]1CC[C@@H]2O | -79.7% (active)
43 | CC(C)=CCC[C@]1(C)C=Cc2c(O)c3c(c(CC=C(C)C)c2O1)O[C@]12C(=C[C@@H]4C[C@H]1C(C)(C)O[C@@]2(CC=C(C)C(=O)O)C4=O)C3=O | -83.4% (active)
44 | O=c1cccc2n1C[C@H]1CNCC2C1 | 4.99% (inactive)
45 | Cc1ccc2c(c1)Cc1c(C(=O)NC3CCCCC3)nn(-c3ccc(Cl)cc3Cl)c1-2 | -23.4% (inactive) and -2.64% (inactive)
46 | Cn1cc(C(=O)C(=O)N[C@H]2CN3CCC2CC3)c2ccccc21 | 3.13% (inactive) and -2.73% (inactive)
47 | Cc1ccc2c(c1)Cc1c(C(=O)NN3CCCCC3)nn(-c3ccc(Cl)cc3Cl)c1-2 | -71% (active) and -58.8% (inactive)
48 | CC(=O)OCC(=O)[C@H]1CC[C@H]2[C@@H]3CC[C@H]4C[C@H](O)CC[C@]4(C)[C@H]3C(=O)C[C@]12C | -8.47% (inactive)

Row | SMILES | activity change, negative = inhibition
49 | COc1cc2c(cc1OC)-c1c(oc3c4c(ccc3c1=O)OC(C(C)C)C4)CO2 (configuration not stated) | 16.2% (inactive)
50 | CCCCC/C=C\C/C=C\C/C=C\C/C=C\CCCC(=O)NCc1ccc(O)c(OC)c1 | 8.17% (inactive)
51 | CC(=O)O[C@H]1C(=O)[C@@]2(C)C([C@H](OC(=O)c3ccccc3)[C@]3(O)C[C@H](O)C(C)=C1C3(C)C)[C@]1(OC(C)=O)CO[C@@H]1C[C@@H]2O (some centres not stated) | -56.1% (inactive)
52 | Cc1nnc2n1-c1sc(CCC(=O)N3CCOCC3)cc1C(c1ccccc1Cl)=NC2 | 10% (inactive) and 7.36% (inactive)
53 | C[C@]12CC[C@H](O)C[C@H]1CC[C@@H]1[C@@H]2C[C@@H](O)[C@]2(C)[C@@H](C3=CC(=O)OC3)CC[C@]12O | -93.5% (active)
54 | FC(F)(F)c1cccc(C2=CCN(CCc3ccc4ccccc4c3)CC2)c1 | 10.1% (inactive) and 11.9% (inactive)
55 | O=C(NC(=O)c1c(F)cccc1F)Nc1cc(Cl)c(OC(F)(F)C(F)C(F)(F)F)cc1Cl (configuration not stated) | -81.8% (active) and -81.1% (active)
56 | C[N+]1(C)CCc2cc3c(cc2[C@H]1C1OC(=O)c2c1ccc1c2OCO1)OCO3 (some centres not stated) | 9.96% (inactive)
57 | Cc1c2ccncc2c(C)c2c1[nH]c1ccccc12 | -83.1% (active)
58 | C/C(=C\c1csc(C)n1)[C@H]1C[C@@H]2O[C@]2(C)CCC[C@H](C)[C@H](O)[C@@H](C)C(=O)C(C)(C)[C@H](O)CC(=O)O1 | -73.6% (active)
59 | CCCCCCC(C)(C)c1ccc(C2CC(O)CCC2CCCO)c(O)c1 (configuration not stated) | 0.246% (inactive)
60 | CN1C2CCC1CC(OC(=O)c1cc(Cl)cc(Cl)c1)C2 (configuration not stated) | -1.24% (inactive) and 2.27% (inactive)
61 | c1ccc2sc(C3(N4CCCC4)CCCCC3)cc2c1 | 3.78% (inactive)
62 | CC(=O)O[C@@]12CO[C@@H]1C[C@H](O)[C@@]1(C)C(=O)[C@H](O)C3=C(C)[C@@H](O)C[C@@](O)([C@@H](OC(=O)c4ccccc4)[C@H]21)C3(C)C | -60.3% (inactive) and 13.9% (inactive)
63 | O=c1ccc2cc(O[C@@H]3O[C@H](CO)[C@@H](O)[C@H](O)[C@@H]3O)c(O)cc2o1 | -0.686% (inactive)
64 | CC(C)(C)[C@]1(O)C[C@@H]2OC(=O)C[C@@]23C(=O)O[C@@H]2OC(=O)[C@H](O)C213 (some centres not stated) | 7.37% (inactive)
65 | CCCN(CCC)C1CCc2ccc(O)cc2C1 (configuration not stated) | -0.0815% (inactive) and 4.46% (inactive)
66 | CCCCCCCCCOc1ccc2[nH]cc(CCN)c2c1 | 7.94% (inactive)
67 | CC(C)NCC(O)c1ccc(N)c(C#N)c1 (configuration not stated) | 11.6% (inactive) and -5.38% (inactive)
68 | O=C1Nc2ccc(Cl)cc2C(c2ccccc2Cl)=NC1O (configuration not stated) | 5.64% (inactive)
69 | NC(=NCc1ccc(Cl)cc1)SCCCc1cnc[nH]1 | -1.21% (inactive) and -3.65% (inactive)
70 | CN1[C@@H]2CC[C@H]1CC(OC1c3ccccc3CCc3ccccc31)C2 (some centres not stated) | 15.8% (inactive)
71 | CC1(C)C(=O)C=C[C@@]2(C)C1C(=O)C(=O)[C@]1(C)C2CC[C@@]2(C)[C@H](c3ccoc3)C[C@H]3O[C@]321 (some centres not stated) | -86.1% (active)
72 | C=C(C)[C@@H]1CCC(C)=C[C@H]1c1c(OC)cc(C)cc1OC | 13.1% (inactive) and 2.72% (inactive)
